# MITF primary: blocks human microphthalmia-associated transcription factor; inhibition, % at 2.6 µM; AlphaScreen MITF homodimerization, bead proximity signal; AID 1259374; O75030; 0.91% of 650,000 active; in the data active = inhibition above about 50%;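 note: 0% = vehicle wells with protein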
# TEAD-YAP block: TEAD-YAP interaction inhibition; HEK-TIYL cells, TEAD-Gal4/YAP UAS-luciferase luminescence; inhibition, % at 9.12 µM; 1.4% of 640,000 active; AID 1259422; in the data active = inhibition above about 32%;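 note: 0% = median of test compound wells and 100% = reference inhibitor wells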
# GPR151 activ: activators of human GPR151; 1% of 650,000 active; AID 1508602; Q8TDV0; PathHunter beta-arrestin GPR151 cells, luminescence; activation, % at 11.2 µM; in the data active = activation above about 4.9%;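 note: 0% = median of compound wells and 100% = cells with positive control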
# FBW7 act: activators of human E3 ligase FBW7; Q969H0; AlphaScreen FBW7–phospho-cyclin E peptide binding, activator screen; normalized activity (activation), % at 26.1 µM; 0.13% of 650,000 active; AID 1259310; in the data active = normalized activity above about 1.9%;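 note: purified mutant Fbw7 with reduced substrate affinity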
# GPR151 conf act: confirmation of human GPR151 activators; shares compounds with GPR151 activ; GPR151 PathHunter beta-arrestin cells, luminescence, 90 min; % of EA-reagent control over plate median; activation, % at 11.2 µM; 6,700 tested, under 10 active; AID 1508609;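 active = mean percent activation across replicates above the confirmation screen cutoff of 4.91%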
# GPR119 ag: counter-screen for GPR151 activators: effect on human GPR119; GPR119 PathHunter beta-arrestin cells, luminescence, 90 min; 0 = compound-well median, 100 = enzyme-acceptor control; activation, % at 11.2 µM; shares compounds with GPR151 activ; 0.3% of 6,700 active; AID 1508611;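 active = mean percent activation in the counterscreen above 29.09%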;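 note: counterscreen on off-target GPR119 to flag nonselective hits from the GPR151 activator screen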
# Target sequence (Q8TDV5 whole entry, looked up): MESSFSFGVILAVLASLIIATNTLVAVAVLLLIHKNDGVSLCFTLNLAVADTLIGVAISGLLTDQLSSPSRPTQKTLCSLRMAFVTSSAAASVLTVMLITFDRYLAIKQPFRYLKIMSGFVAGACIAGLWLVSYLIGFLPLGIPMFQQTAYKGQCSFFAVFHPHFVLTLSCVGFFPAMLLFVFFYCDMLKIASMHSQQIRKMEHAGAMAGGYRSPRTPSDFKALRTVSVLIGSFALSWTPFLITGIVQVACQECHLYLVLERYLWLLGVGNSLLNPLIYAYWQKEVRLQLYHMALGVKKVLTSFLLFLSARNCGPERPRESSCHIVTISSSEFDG
# * = called active by the depositor; . = no result shown. Only some compounds are listed: those with a hit (about 3.5% of all), similar ones and a draw of the others.
SMILES,MITF primary,TEAD-YAP block,GPR151 activ,FBW7 act,GPR151 conf act,GPR119 ag
CCOC(=O)c1cccc2c3c([nH]c12)C(C(=O)OCC)CCC3 (stereo not drawn),-9.0,-4.0,5.0*,-0.1,0.5,-5.7
O=C(N/N=C/c1ccc(O)c(O)c1)c1cc(O)cc(O)c1,19.3,16.5,-1.3,0.3,.,.
O=C(Cc1ccc(F)cc1)Nc1cc(Nc2ccccc2-c2nn[nH]n2)c(C(F)(F)F)cn1,2.3,-3.4,-0.7,0.1,.,.
CC(=O)N1CCC(N(C(=O)C2CCN(c3ccc(C(F)(F)F)cn3)CC2)C2CC2)CC1,16.4,-2.7,5.5*,-0.2,-0.6,-3.3
CCN1CCN(S(=O)(=O)c2ccc3c(c2)oc(=O)n3C)CC1,5.4,-9.8,-0.2,-0.1,.,.
O=C(NC1CC1)c1cnc(Nc2ccc3ncccc3c2)s1,2.1,-37.4,6.3*,-0.1,-1.3,-12.3
COc1ccc(-n2nc(C(=O)NCC(=O)Nc3ccc(OC)c(OC)c3)c3ccccc3c2=O)cc1Cl,12.8,31.5,6.3*,0.1,0.3,3.5
NNC(=O)c1nc2ccc(Cl)cn2c1Br,6.6,0.8,0.6,0.2,.,.
CCOc1ccc(S(=O)(=O)Nc2ccc(-c3cn4ccccc4n3)cc2)cc1,-0.5,0.3,4.5,-0.1,.,.
CC(C)n1c(N2CCC(N3CCOCC3)CC2)nc2c(NCCO)ncnc21,2.7,0.9,0.4,0.1,.,.
CC(C)C[C@H]1NC(=O)[C@@H]2C[C@H](NC(=O)c3cccc(F)c3F)CN2C1=O,-1.8,-10.0,-0.5,-0.1,.,.
Cc1cc([N+](=O)[O-])ccc1NC(=S)NC(=O)COc1ccccc1,2.6,7.4,7.3*,0.0,0.5,12.4
COc1ccc(S(=O)(=O)N2CCCCC2)cc1[N+](=O)[O-],4.9,4.3,5.0*,0.0,0.0,-2.6
C/C(=N\NC(=O)c1ccc(F)cc1)c1ccc([N+](=O)[O-])cc1,10.1,-25.1,8.1*,-0.1,-1.0,-14.2
CCc1ccc2c(c1)c(=O)c(C(=O)c1ccc(F)cc1)cn2CC(=O)Nc1ccc(C)cc1,11.4,-1.1,-1.2,0.1,.,.
O=C(c1nn2c(C(F)(F)F)cc(-c3ccccc3)nc2c1Cl)N(Cc1ccccc1)Cc1ccccc1,-7.7,-9.8,-1.1,-0.3,.,.
COc1ccc(C(N)P(=O)(O)O)cc1OC (stereo not drawn),24.9,6.1,-0.8,0.0,.,.
Cc1ccc(O)c2ncccc12,-0.4,-11.1,-0.5,-0.1,.,.
CCOc1ccccc1NC(=O)c1ccc(F)c(S(=O)(=O)N2CCN(c3ccccc3F)CC2)c1,-2.9,0.6,-0.9,-0.2,.,.
CCOC(=O)COc1ccc2c(C)c(Cl)c(=O)oc2c1C,-10.6,-10.5,-0.7,-0.1,.,.
COc1ccc(C(=O)Cn2c(N(C)C)nc3c2c(=O)n(C)c(=O)n3C)cc1,6.7,2.4,5.4*,0.0,-0.1,-2.0
CCOc1ccc(C(=O)N2CCc3cc(OC)c(OC)cc3C2COc2ccc(C(=O)OC)cc2)cc1OCC (stereo not drawn),3.2,-7.2,20.2*,0.2,-0.5,-0.2
CN(Cc1cccc(C(=O)NCCCCCCNS(=O)(=O)c2cccc3c(N(C)C)cccc23)c1)C(=O)Nc1ccc(-c2cn[nH]c2)cc1,19.4,20.6,5.7*,3.1*,0.4,9.0
Cc1nc(CCNS(=O)(=O)c2ccccc2)cs1,-8.5,-6.9,0.8,0.0,.,.
Cc1cc(C(=O)Nc2ccccc2[N+](=O)[O-])no1,13.5,-24.1,-2.1,-0.3,.,.
SMILES,MITF primary,TEAD-YAP block,GPR151 activ,FBW7 act,GPR151 conf act,GPR119 ag
COc1ccc(-n2cc(C(=O)N3CC(C)CC(C)C3)c3ccccc3c2=O)cc1 (stereo not drawn),13.8,7.6,0.5,0.3,.,.
CCc1ccc(N=C2N=C(N)c3ccccc32)cc1,0.7,-31.1,2.1,-0.1,.,.
CCN1CCN(C(=O)CN(C)S(=O)(=O)c2ccc(Cl)cc2)CC1,8.1,-1.4,19.8*,-0.1,-0.3,-1.6
COc1ccc(NC(=O)N2CCC(CN3CCOCC3)CC2)c(OC)c1,9.0,-1.5,3.8,0.3,.,.
COc1cc(I)cc(CNc2ccc(F)cc2)c1O,9.6,-4.1,5.4*,0.1,-0.1,6.1
O=C(O)c1cccc(NCc2cccc3ccccc23)c1,9.8,-18.7,11.1*,-0.1,0.2,3.5
COc1ccc(/C(O)=C2\C(=O)C(=O)N(c3ccc(C(=O)O)cc3)C2c2ccccc2)cc1 (stereo not drawn),30.6,-35.2,9.3*,0.1,0.3,10.7
COc1ccc(/C=C2/NC(=O)N(c3cccc(Cl)c3)C2=O)cc1,-5.0,-12.4,-0.5,0.0,.,.
O=C(NCCC1=CCCCC1)c1cccnc1SCc1ccccc1F,2.0,-6.2,5.4*,-0.1,-0.3,-4.2
CC(NS(C)(=O)=O)c1ccccc1 (stereo not drawn),-4.8,3.9,6.3*,-0.1,-0.1,-0.6
CCc1ccc(C(=O)Nc2nc3ccc(OC)cc3s2)cc1,2.2,-44.2,-0.6,-0.1,.,.
CCc1ccc(CNC(=O)C(=O)Nc2ccccc2)cc1,-10.9,-38.9,1.5,0.1,.,.
O=C(CSc1nc2ccccc2s1)NCc1n[nH]c(=O)c2ccccc12,-11.7,-2.5,0.2,0.2,.,.
O=C(NC(=S)Nc1ccc(Br)cc1)c1cccs1,-0.2,-13.7,-0.3,-0.2,.,.
Cn1cnnc1SC1CCCCN(C(=O)c2ccc(F)cc2)C1=O (stereo not drawn),-3.3,-1.5,2.6,-0.1,.,.
O=C(NNC(=O)C12CC3CC(C1)CC(c1ccccc1)(C3)C2)c1ccncc1,-2.4,2.3,6.0*,-0.2,-0.3,0.5
CCOc1ccc(Br)cc1C(=O)N/N=C/c1ccc([N+](=O)[O-])cc1,1.6,0.3,7.3*,-0.1,0.6,-4.4
COc1ccc(OC)c(NC(=O)CCc2nnc3ccc(N4CCCCC4)nn23)c1,3.7,1.9,1.6,0.0,.,.
O=C(Nc1cccc(C(F)(F)F)c1)c1nn2c(C(F)(F)F)cc(-c3ccc(Br)o3)nc2c1Br,3.4,9.0,16.9*,-0.4,-0.5,0.5
O=C1NC(=O)N(CCC2=CCCCC2)C1=O,-7.5,-0.7,10.4*,-0.1,-0.3,-4.5
CCOCCCNC(=S)N1CCC(NC(=O)c2ccc(C)cc2)CC1,0.8,-1.2,1.1,-0.1,.,.
N#Cc1cc2c(nc1SC1CC(=O)N(c3ccccc3)C1=O)CCCCC2 (stereo not drawn),0.0,-19.4,-1.4,-0.1,.,.
CCC(=O)N1CCN(c2ccc(NC(=O)c3cccs3)cc2)CC1,7.1,-19.1,9.2*,-0.1,-1.1,-15.3
CCCC(=O)NC(c1ccc(OC)c(OC)c1)c1cc([N+](=O)[O-])c2cccnc2c1O (stereo not drawn),45.2,16.6,0.4,-0.2,.,.

# Compound activity deposited in PubChem BioAssay by The Scripps Research Institute Molecular Screening Center.
